Records with an inconclusive call do not appear. Values without a mark were called inactive. Active and inactive are the calls of the source. Calls come from the whole dose curve; as a rule, active = well fitted curve in the direction sought with a large enough effect; inconclusive = small, poorly fitted or top-dose-only effect, or another doubt; inactive = no such curve, though single readings can be large; an effect the other way counts as inactive or inconclusive.

The target of assay [1] is Ubiquitin carboxyl-terminal hydrolase 1 (Homo sapiens) (UniProt O94782). Put plainly: Inhibitors of USP1/UAF1: Pilot qHTS (AID 504865). Note: nearly all actives have a fitted effect of over 35% in size. Note: potency is the fitted concentration of half-maximal effect. The method, boiled down: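 Kinetic fluorescence assay: 1nM USP1/UAF1, 15 min compound preincubation, then 150nM Ub-Rho; 480/540 nm.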
(In qHTS, concentration-response curves come from the screen itself.)

The nature of assay [2]: qHTS profiling for inhibitors of Plasmodium falciparum proliferation (AID 504749).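 Note: 0% = DMSO vehicle and full inhibition = artemisinin control; nearly all actives have a fitted effect of over 60% in size.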 The settings on record: P. falciparum in erythrocytes, SYBR Green DNA, 72 h, at 28.7 µM (top of the series). The method in brief:
(§1)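 SYBR Green fluorescence of parasite DNA, read after lysis and overnight dark incubation, measured growth over 72 h in erythrocyte culture at 0.3% parasitemia and 2.5% hematocrit. Data normalised to DMSO and 0.29 uM artemisinin, with plate-drift correction.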

In a further assay the test system is AA1029. The assay is described as above. The settings on record: P. falciparum in erythrocytes, SYBR Green DNA, 72 h; series mostly up to 28.7 µM. The method, boiled down: as §1
Another assay deals with ATS189. Described as above. To be noted: P. falciparum in erythrocytes, SYBR Green DNA, 72 h; series mostly up to 28.7 µM. The method in brief: as §1
A further assay concerns CP185. The assay is described as above. The settings on record: P. falciparum in erythrocytes, SYBR Green DNA, 72 h; series mostly up to 28.7 µM. The method, boiled down:
as §1

The next assay has as its system CP201. The description is as above. To be noted: P. falciparum in erythrocytes, SYBR Green DNA, 72 h; series mostly up to 28.7 µM. The method, boiled down: as §1
In a further assay the test system is CP238. The assay is described as above. The settings on record: P. falciparum in erythrocytes, SYBR Green DNA, 72 h; series mostly up to 28.7 µM. The method, boiled down: as §1
A further assay relates to CP252. Described as above. The settings on record: P. falciparum in erythrocytes, SYBR Green DNA, 72 h; series mostly up to 28.7 µM. The method in brief:
as §1

Another assay concerns CP265. The assay is described as above. To be noted: P. falciparum in erythrocytes, SYBR Green DNA, 72 h; series mostly up to 28.7 µM. The method, boiled down: as §1
Another assay concerns CP286. The description is as above. To be noted: P. falciparum in erythrocytes, SYBR Green DNA, 72 h; series mostly up to 28.7 µM. The method in brief: as §1
The next assay concerns CP305. The assay is described as above. To be noted: P. falciparum in erythrocytes, SYBR Green DNA, 72 h; series mostly up to 28.7 µM. The method, boiled down: as §1
The next assay concerns CP325. The assay is described as above. To be noted: P. falciparum in erythrocytes, SYBR Green DNA, 72 h; series mostly up to 28.7 µM. The method in brief:
as §1

The next assay deals with DFO2036. The assay is described as above. To be noted: P. falciparum in erythrocytes, SYBR Green DNA, 72 h; series mostly up to 28.7 µM. The method, boiled down: as §1
The subject of another assay is FAB9. The description is as above. To be noted: P. falciparum in erythrocytes, SYBR Green DNA, 72 h; series mostly up to 28.7 µM. The method in brief:
as §1

For the next assay, the system named is PC15. The description is as above. The settings on record: P. falciparum in erythrocytes, SYBR Green DNA, 72 h; series mostly up to 28.7 µM. The method in brief:
as §1

A further assay has as its system PC49. The description is as above. The settings on record: P. falciparum in erythrocytes, SYBR Green DNA, 72 h; series mostly up to 28.7 µM. The method in brief:
as §1

The target of assay [3] is Cytochrome P450 3A4 (Homo sapiens) (UniProt P08684). Put plainly: qHTS Assay for Inhibitors and Substrates of Cytochrome P450 3A4 (AID 884). Note: nearly all actives have a fitted effect of over 50% in size. Note: potency is the fitted concentration of half-maximal effect. The method, boiled down: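 Luminescent readout of luciferin produced by CYP3A4 (20 nM) dealkylation of Luciferin-PPXE, 25 uM (its KM). NADPH-driven reaction ran 60 min at RT after 10 min compound preincubation; data scaled to 57 uM ketoconazole as 100% inhibition.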
Chain of Cytochrome P450 3A4 (Homo sapiens) (P08684 whole entry, looked up): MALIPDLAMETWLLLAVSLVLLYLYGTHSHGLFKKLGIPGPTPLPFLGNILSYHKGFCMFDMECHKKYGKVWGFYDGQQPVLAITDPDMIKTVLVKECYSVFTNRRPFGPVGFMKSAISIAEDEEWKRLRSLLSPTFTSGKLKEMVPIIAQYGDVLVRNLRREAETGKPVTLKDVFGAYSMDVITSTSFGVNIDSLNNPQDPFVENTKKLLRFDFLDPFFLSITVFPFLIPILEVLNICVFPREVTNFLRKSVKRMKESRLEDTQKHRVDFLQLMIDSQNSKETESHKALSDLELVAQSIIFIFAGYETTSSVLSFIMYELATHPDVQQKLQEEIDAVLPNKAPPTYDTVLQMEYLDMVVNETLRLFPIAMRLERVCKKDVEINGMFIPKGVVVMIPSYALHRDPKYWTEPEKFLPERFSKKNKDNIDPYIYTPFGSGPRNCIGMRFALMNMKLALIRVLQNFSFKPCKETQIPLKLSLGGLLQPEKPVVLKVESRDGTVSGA

Chain of Ubiquitin carboxyl-terminal hydrolase 1 (Homo sapiens) (O94782 whole entry, looked up): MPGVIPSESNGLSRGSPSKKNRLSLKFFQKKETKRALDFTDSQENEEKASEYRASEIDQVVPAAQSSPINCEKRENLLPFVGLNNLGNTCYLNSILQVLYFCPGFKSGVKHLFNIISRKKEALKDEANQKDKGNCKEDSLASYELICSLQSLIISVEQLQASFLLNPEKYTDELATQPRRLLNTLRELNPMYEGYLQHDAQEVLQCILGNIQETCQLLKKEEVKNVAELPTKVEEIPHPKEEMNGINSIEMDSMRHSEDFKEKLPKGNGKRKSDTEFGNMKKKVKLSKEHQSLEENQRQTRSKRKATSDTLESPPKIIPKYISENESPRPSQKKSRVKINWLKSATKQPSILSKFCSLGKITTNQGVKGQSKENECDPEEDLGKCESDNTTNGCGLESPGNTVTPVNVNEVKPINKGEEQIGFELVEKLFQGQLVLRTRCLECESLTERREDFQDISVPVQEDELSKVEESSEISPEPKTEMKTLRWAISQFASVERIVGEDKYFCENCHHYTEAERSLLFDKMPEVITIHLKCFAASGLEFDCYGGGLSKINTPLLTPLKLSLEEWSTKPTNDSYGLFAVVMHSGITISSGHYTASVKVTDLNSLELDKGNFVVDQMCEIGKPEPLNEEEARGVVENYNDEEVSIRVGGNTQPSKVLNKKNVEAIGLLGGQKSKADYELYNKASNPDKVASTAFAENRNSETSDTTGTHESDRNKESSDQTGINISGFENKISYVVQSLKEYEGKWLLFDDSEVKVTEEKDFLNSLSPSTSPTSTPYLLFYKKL

Turning to `CC(=O)OCC1=C(C(=O)O)N2C(=O)C(NC(=O)Cc3ccccc3)C2SC1` (centres undefined), the Potency entry (in assay [1]; in the assay on AA1029; in the assay with ATS189; with CP185; in the assay with CP201; in the assay with CP238) was “inactive” throughout. The Potency entry with CP252, in the assay with CP265, in the assay on CP286, in the assay with CP305, in the assay with CP325 and in the assay on DFO2036 was “inactive” each time. Also, the Potency entry in the assay with FAB9, in the assay on PC15 and with PC49 was “inactive” in each case. Also, the activity, negative = inhibition was 1.08% in assay [2] (parasite line A) and 0.234% in [2] (parasite line B).
With `O=C(/C=C/c1ccccc1)c1cccs1`, the Potency entry in assay [3] and in [1] was “inactive” in each case.
For `CC(C)CC(NC(=O)C(COC(C)(C)C)NC(=O)C(Cc1ccc(O)cc1)NC(=O)C(CO)NC(=O)C(Cc1c[nH]c2ccccc12)NC(=O)C(Cc1cnc[nH]1)NC(=O)C1CCC(=O)N1)C(=O)NC(CCCN=C(N)N)C(=O)N1CCCC1C(=O)NNC(N)=O` (centres undefined), the Potency result (in [1]; in the assay with AA1029; in the assay on ATS189; with CP185; in the assay with CP201; in the assay with CP238) was “inactive” throughout. Also, the Potency result in the assay on CP252, in the assay with CP265, in the assay with CP286, with CP305, in the assay on CP325 and with DFO2036 was “inactive” in each case. The Potency entry with FAB9, in the assay with PC15 and in the assay with PC49 was “inactive” each time. In addition, the activity, negative = inhibition in assay [2] (parasite line A) was 11.9%; in assay [2] (parasite line B), 5.86%.
Regarding `COc1cc2c(C(=O)c3ccccc3)c3c4c(cc(OC)c(OC)c4c2cc1OC)CCN3C`, the Potency in assay [3] is 1.26 µM (active); in assay [1] it was 25.1 µM (active).
`CCC(Oc1ccccc1)C(=O)NC1C(=O)N2C1SC(C)(C)C2C(=O)O` (centres undefined): the Potency result (in assay [1]; in the assay on AA1029; in the assay with ATS189; with CP185; in the assay with CP201; in the assay on CP238) was “inactive” in each case. The Potency entry in the assay with CP252, in the assay on CP265, in the assay on CP286, with CP305, with CP325 and in the assay with DFO2036 was “inactive” each time. Besides, the Potency entry in the assay on FAB9, with PC15 and in the assay with PC49 was “inactive” in each case. Besides, the activity, negative = inhibition is -3.05% in [2] (parasite line A) and 10.5% in [2] (parasite line B).
As to `Cc1csc(-c2nc3ccccc3n2C)n1`, the Potency in assay [3] is 31.6 µM (active). In addition, the Potency result in [1] was “inactive”.
For the compound `CCOc1ccc(/C=C/C(=O)c2cccs2)cc1`, the Potency entry in assay [3] and in [1] was “inactive” throughout.

The values are drawn from PubChem BioAssay (NCATS).
